Assay outcomes from PubChem BioAssay.
USP1-UAF1 inh: blocks the human USP1/UAF1 deubiquitinase complex; recombinant USP1/UAF1, Ub-Rhodamine cleavage fluorescence; Potency, µM (highest dose often 57.1 µM), for the others: top-dose activity change, negative = inhibition, most hits filed as inhibitors; hit rate 0.23% among 390,000; further: potency means the concentration at half of the fitted maximal effect; nearly all actives have a fitted effect of over 60% in size
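Step one: compound is pinned into 1nM USP1/UAF1 in HEPES pH 7.8 buffer with TCEP. Step two: 15 min room-temperature incubation. Step three: Ub-Rho (150nM final) starts cleavage, tracked by fluorescence over six one-minute reads.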
Tau fluor counter: counter-screen for tau fibril formation inhibitors. tau K18 P301L Alexa594 fluorescence, heparin fibrillization. Potency, µM (top dose mostly 57.7 µM), for the others: top-dose activity change, negative = decrease. hit rate 0.93% among 280,000. AID 1463; further: potency means the concentration at half of the fitted maximal effect; nearly all actives have a fitted effect of over 55% in size
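Human K18 P301L tau (15 uM unlabeled plus 0.24 uM Alexa 594-labeled, final) in 100 mM sodium acetate pH 7 was mixed with compound and 20 uM heparin and incubated 6 hr at 37 C.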
Tau fibril ThT: inhibitors of human tau fibril formation, thioflavin T binding; P10636; recombinant tau K18 P301L (four-repeat tau fragment), heparin-induced fibrillization, ThT fluorescence; Potency, µM (doses to about 57.4 µM), inactives show at the top dose activity, negative = inhibition, most hits filed as inhibitors; hit rate 2.1% among 270,000; further: potency means the concentration at half of the fitted maximal effect; nearly all actives have a fitted effect of over 55% in size
Target sequence (P10636 561-689 P618L limits assumed): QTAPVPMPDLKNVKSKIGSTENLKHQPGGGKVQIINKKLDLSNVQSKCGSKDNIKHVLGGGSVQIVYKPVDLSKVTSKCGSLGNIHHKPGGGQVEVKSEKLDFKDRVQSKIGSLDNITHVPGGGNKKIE
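Aggregation was driven by heparin (20 uM final) acting on recombinant tau […] bearing P301L in 100 mM sodium acetate pH 7; fibrils were detected with Thioflavin T.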
Tau FP inhib: blocks human tau fibril formation measured by polarization. Potency, µM (top dose mostly 57.7 µM), for the others: top-dose activity, negative = inhibition, hits mostly inhibitors. P10636. AID 1468. hit rate 0.39% among 280,000. K18 P301L tau heparin fibrillization, Alexa594 FP, 6 h; further: potency means the concentration at half of the fitted maximal effect; nearly all actives have a fitted effect of over 55% in size
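Recombinant K18 P301L […], labeled with Alexa 594 at 0.24 uM over 15 uM unlabeled; heparin inducer 20 uM final; 37 C, 6 hr; FP endpoint.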
FBPA coupling cs: coupling enzyme interference in Giardia aldolase counter-screen; hit rate 0.67% among 290,000; AID 2472; activity change, negative = inhibition, % at 58.2 µM, hits read low; coupling enzyme system counterscreen, AmpLite Red fluorescence; in the data active means activity change below about -30%
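Activity here indicates interference with the coupling reaction, not aldolase inhibition. Compounds at 57.5 uM final met coupling enzymes for 10 min at RT; substrate and AmpLite Red detection followed, with a 525/598 nm fluorescence read after 20 min.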
Starred values were filed as active, the others as inactive; ? = inconclusive; / = no result shown; [ ] = remark or other dose. The list is not random: actives were taken first. Their share in the collection is about 2.3%. Unless noted, the call rests on the fitted dose curve; in most records, active means well fitted curve in the direction sought with a large enough effect; inconclusive means small, poorly fitted or top-dose-only effect, or another doubt; inactive means no such curve, though single readings can be large; an effect the other way counts as inactive or inconclusive. On the % scale 0 is the no-effect control and ±100 the full control effect.

SMILES | USP1-UAF1 inh | Tau fluor counter | Tau fibril ThT | Tau FP inhib | FBPA coupling cs
O=[N+]([O-])c1ccc2nc(-c3ccncc3)[nH]c2c1 | -8% | -15% | -18% | 11% | -4
O=C(CSC1=NS(=O)(=O)c2ccccc21)Nc1ccccc1 | -24% | -16% | 32µM* | ? | 0
Nc1c(C(=O)NC2CC2)sc2nc3c(c(-c4ccco4)c12)CC/C3=C/c1ccco1 | 28µM* | ? | 8.9µM* | ? | -35*
CO/N=C/c1ccc(Oc2ccc([N+](=O)[O-])cc2[N+](=O)[O-])c(OC)c1 | -13% | 1% | 15% | 5% | -7
Cc1nn(-c2ccccc2)c(C)c1C(=O)NCc1ccc(S(N)(=O)=O)cc1 | -10% | / | / | / | 3
O=C(O)c1cccc(NC2=C(n3nnc4ccccc43)C(=O)c3ccccc3C2=O)c1 | 28µM* | -13% | / | 1% | -32*
COc1ccccc1CN1CCC2(CC1)CCN(C(=O)c1c(C)noc1C)CC2 | / | / | / | / | 0
Oc1ccc(/C=C/c2ccc3ccccc3n2)cc1 | -20% | ? | ? | 7% | -6
COc1cccc(/C=N/c2oc(-c3ccccc3)cc2C#N)c1O | -9% | -27% | 14µM* | 1% | -2
O=C1C=CC2=C3c4cc(O)c(O)cc4C[C@@]3(O)COC2=C1 | / | ? | 8.9µM* | ? | -9
Cc1ccc(NC(=O)Cn2c(=O)n(Cc3nc(-c4ccccc4)no3)c(=O)c3ccccc32)cc1C | -17% | -21% | 22% | ? | /
N#Cc1cccc(C(=O)Nc2ccccc2C(=O)NC2CC2)c1 | -6% | / | / | / | /
COc1cccc(O)c1O | / | 11µM*[quencher] | 14µM* | 25µM* | -33*
COc1ccc(CN(C)CCCn2cnc3c(OCc4ccccc4)ncnc32)cc1OC | -2% | / | / | / | /
N#CC1=C(N)NC(SCc2ccc(F)cc2)=C(C#N)C12CCCCC2 | -3% | 18µM*[quencher] | -8% | ? | 1
O=C(c1cccs1)N(Cc1ccc(Cl)cc1)C1CCS(=O)(=O)C1 (stereo not drawn) | -15% | / | / | / | 0
Cc1ccc(/C(O)=C/C(=O)C(=O)NNC(=O)C(O)(c2ccccc2)c2ccccc2)cc1 | -14% | 4% | 5% | 5% | -3
Cc1cccc(C)c1Nc1nnc(SCc2nc3ccccc3s2)s1 | -19% | -13% | ? | 8% | 1
O=[N+]([O-])c1ccc(-c2ccc(/C=N/Nc3nc(N4CCCC4)nc(N4CCCC4)n3)o2)cc1 | ? | -15% | ? | 9% | 2
CCC(=O)Nc1c(C#N)c2nc3ccccc3nc2n1C1CCCCC1 | -9% | 2% | -12% | 7% | -2
O=S1(=O)C2CC3C=CC2(O3)C(OCc2ccc(Cl)c(Cl)c2)C(Cc2ccccc2)N1Cc1ccc(Cl)c(Cl)c1 (stereo not drawn) | / | / | / | / | 0
Cc1[nH]c(/C=C2\C(=O)Nc3ccc(S(=O)(=O)N(C)c4cccc(Cl)c4)cc32)c(C)c1C(=O)N1CCN(C)CC1 | / | / | / | / | -1
O=C1CCC/C(=N/Nc2ccc(Cl)cc2)C1 | -18% | ? | 25µM* | ? | -34*
CCOC(=O)C1=C(O)/C(=C/c2ccc(-c3ccccc3C(=O)O)o2)SC1=Nc1ccc(OC)cc1 | -18% | -7% | 16µM* | 5% | 2
C(=N\Nc1nc2ccccc2[nH]1)/c1cccc2cccnc12 | -20% | ? | 4.5µM* | 8% | -7
SMILES | USP1-UAF1 inh | Tau fluor counter | Tau fibril ThT | Tau FP inhib | FBPA coupling cs
CC[C@H](C)[C@@H](NC(=O)O[C@@H]1Cc2cc(OC)ccc2O[C@H]1c1cccc(OC)c1)C(=O)OC | / | -14% | -9% | 4% | -2
COc1ccccc1NC(=O)c1c(NCc2ccc(C)o2)sc2c1CCCCC2 | -15% | ? | 25µM* | ? | /
CC(C)(C)C1C/C(=C/c2ccccn2)C(=O)/C(=C/c2ccccn2)C1 (stereo not drawn) | -30% | -25% | 11µM* | ? | 0
COc1cc(/C=C(\C#N)c2nc3ccccc3n2C)cc(OC)c1OC | -8% | -5% | -24% | 0% | /
N#CC1=C(Nc2ccccc2Cl)SC(c2ccccc2O)NC1=O (stereo not drawn) | -23% | -25% | ? | 32µM* | 13
CC(C)c1ccc(S(=O)(=O)c2cnc(SCC(=O)Nc3cccc(C(F)(F)F)c3)nc2N)cc1 | -31% | ? | ? | 13µM* | /
COc1cc(OC)c(C2C=C(c3ccc(C)cc3)Nc3c(C(=O)Nc4ccccc4)cnn32)cc1OC (stereo not drawn) | -9% | 18µM*[quencher] | -13% | 9% | /
O=C(Nc1nc(-c2cccnc2)cs1)c1cccc([N+](=O)[O-])c1 | 3% | -7% | -7% | 4% | -1
COc1ccc(-c2cc(C(F)(F)F)n3nc(C)c(-c4ccccc4)c3n2)cc1OC | -26% | -9% | -10% | -2% | /
CN(C)c1ccc(-c2nc(-c3cccs3)c(-c3cccs3)[nH]2)cc1 | -28% | 10µM*[quencher] | ? | -1% | /
c1ccc(-c2nnnn2-c2ccccc2)cc1 | -20% | / | / | / | -2
COc1cc([N+](=O)[O-])cc(/C=N/NC(=O)c2cncc(Br)c2)c1O | -23% | -16% | 13µM* | 4% | 8
COc1ccc2nc(SCC(=O)N3CCCCC3)c(C#N)cc2c1 | -1% | 6%[2.34 µM] | -14% | 12% | -4
O=C(CCC(=O)N(CC(=O)NC1CCCC1)Cc1ccccc1)Nc1nccs1 | -7% | / | / | / | 0
CC1=NN(c2ccccc2)C(=O)C1C=Nc1ccc(N(C)C)cc1 (stereo not drawn) | ? | ? | 7.9µM* | 5% | -12
CC(=O)Nc1ccc(NC(=O)COC(=O)c2ccc(S(=O)(=O)N(C)c3ccccc3)cc2)cc1 | 1% | / | / | / | /
C=CCOc1ccc(C(=O)Nc2ccccc2C(=O)NCc2cccnc2)cc1 | -7% | / | / | / | -3
CCC1(C)Cc2c(C#N)c(N)sc(=S)c2CO1 (stereo not drawn) | 0% | -16% | 25µM* | ? | -29
CCN1C(=C(C#N)C#N)C=Cc2cc(C)ccc21 | -24% | -11% | 10% | -6% | 0
Cc1nc2cc3nc(C(F)(F)F)[nH]c3cc2[nH]1 | -26% | -8% | ? | -13% | -36*
O=C(Nc1ccc2nc(-c3ccco3)c(-c3ccco3)nc2c1)NC1CC1 | ? | 13µM*[quencher] | 7.1µM* | ? | -37*
CN(C)C=NC(=O)c1cc2c(n(-c3ccccc3)c1=O)CC(C)(C)CC2=O | -9% | -4% | -4% | -3% | /
O=C(Cn1cc(/C=N/NC(=O)c2cccc3ccccc23)c2ccccc21)Nc1ccc(F)cc1 | -12% | ? | -1% | -12% | -4
